Consider 12 molecules from ChEMBL document CHEMBL3988442, “University of Dundee, Small-Polar-MMV Screening Library” (2021).

For part of these data: Potency and affinity values are given separately.

What all share (design): scale not given: direction of the effect not stated beside the values
In test [1] the target is Protein translocase subunit SecA (Escherichia coli (strain K12)) (UniProt P10408). The test can be described thus: Assay to Identify E. coli SecA ATPase Inhibitors. The test is classed as functional. The note with it: 30 µM.
Protein translocase subunit SecA (Escherichia coli (strain K12)), sequence (P10408 whole entry): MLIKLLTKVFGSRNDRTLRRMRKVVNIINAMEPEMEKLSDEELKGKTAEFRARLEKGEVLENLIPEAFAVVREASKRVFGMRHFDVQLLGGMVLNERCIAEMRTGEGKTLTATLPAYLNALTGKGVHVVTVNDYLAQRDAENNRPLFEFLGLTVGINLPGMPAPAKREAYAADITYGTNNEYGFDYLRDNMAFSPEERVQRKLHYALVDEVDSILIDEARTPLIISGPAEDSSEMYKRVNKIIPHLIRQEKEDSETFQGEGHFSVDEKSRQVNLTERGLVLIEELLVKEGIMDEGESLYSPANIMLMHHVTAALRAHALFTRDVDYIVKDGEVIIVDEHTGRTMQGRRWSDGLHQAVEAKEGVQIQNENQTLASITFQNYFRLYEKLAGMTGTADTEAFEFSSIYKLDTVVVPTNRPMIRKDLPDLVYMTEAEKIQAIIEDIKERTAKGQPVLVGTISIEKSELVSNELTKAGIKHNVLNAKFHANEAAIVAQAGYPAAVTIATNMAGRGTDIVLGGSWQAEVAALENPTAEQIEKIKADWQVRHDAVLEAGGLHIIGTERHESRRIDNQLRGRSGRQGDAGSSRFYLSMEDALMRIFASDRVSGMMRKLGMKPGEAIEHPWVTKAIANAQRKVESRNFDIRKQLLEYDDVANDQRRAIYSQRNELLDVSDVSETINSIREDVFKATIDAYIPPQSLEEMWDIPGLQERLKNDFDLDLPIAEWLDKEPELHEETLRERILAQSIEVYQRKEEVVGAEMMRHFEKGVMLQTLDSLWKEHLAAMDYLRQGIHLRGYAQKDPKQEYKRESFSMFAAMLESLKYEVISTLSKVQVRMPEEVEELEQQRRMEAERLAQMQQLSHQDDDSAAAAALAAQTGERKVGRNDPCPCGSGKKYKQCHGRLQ
Test [2] addresses T1, Ubiquitin-activating enzyme e1, putative (Leishmania donovani (strain BPK282A1)) (UniProt E9BSI1).
T1 sequence (whole entry): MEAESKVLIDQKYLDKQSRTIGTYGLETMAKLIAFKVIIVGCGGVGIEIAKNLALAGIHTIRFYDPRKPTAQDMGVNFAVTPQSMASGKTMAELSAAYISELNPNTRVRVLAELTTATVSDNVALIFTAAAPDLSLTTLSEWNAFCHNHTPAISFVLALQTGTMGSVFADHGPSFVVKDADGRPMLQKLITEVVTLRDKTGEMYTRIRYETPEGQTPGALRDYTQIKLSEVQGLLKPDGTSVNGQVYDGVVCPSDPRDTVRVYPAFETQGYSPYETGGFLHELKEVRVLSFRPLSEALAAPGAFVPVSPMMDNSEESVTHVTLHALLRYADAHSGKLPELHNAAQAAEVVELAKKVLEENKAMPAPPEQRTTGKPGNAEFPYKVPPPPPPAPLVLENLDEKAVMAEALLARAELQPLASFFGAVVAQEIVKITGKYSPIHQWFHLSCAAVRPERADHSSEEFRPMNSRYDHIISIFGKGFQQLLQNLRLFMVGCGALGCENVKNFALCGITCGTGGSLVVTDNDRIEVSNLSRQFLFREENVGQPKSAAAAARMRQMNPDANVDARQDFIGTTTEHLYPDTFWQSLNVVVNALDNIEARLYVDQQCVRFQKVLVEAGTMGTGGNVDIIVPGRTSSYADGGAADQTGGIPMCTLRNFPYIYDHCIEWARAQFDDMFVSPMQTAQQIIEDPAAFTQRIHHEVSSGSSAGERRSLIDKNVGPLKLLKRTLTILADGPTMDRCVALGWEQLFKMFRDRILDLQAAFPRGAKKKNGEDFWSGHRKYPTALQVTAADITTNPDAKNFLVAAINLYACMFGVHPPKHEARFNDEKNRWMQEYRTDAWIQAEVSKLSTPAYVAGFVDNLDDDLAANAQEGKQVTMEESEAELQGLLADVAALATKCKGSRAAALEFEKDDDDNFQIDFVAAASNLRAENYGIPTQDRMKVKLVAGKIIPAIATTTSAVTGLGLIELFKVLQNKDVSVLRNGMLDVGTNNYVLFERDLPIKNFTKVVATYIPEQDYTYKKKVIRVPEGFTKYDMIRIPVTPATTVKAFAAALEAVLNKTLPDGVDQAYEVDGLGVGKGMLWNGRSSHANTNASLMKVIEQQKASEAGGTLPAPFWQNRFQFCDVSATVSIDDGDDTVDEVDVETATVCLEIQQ
The test can be described thus: Leishmania donovani Ubiquitin Activating Enzyme (LdE1). Format: functional. As to conditions: 30 µM.

Test [3] has as its target AMP-activated protein kinase, AMPK (Homo sapiens) (UniProt P54646+O43741+P54619+Q9UGJ0+Q9Y478+Q13131+Q9UGI9). The test can be described thus: AMP-dependent Kinase enzyme assay. An in vitro enzyme assay that detects ADP turnover that is directly proportional to AMPK activity. This uses naive AMPK that is activated during the assay with MK-8722. Format: functional. As to conditions: 30 µM.

Test [4] has as its target Sialic acid-binding Ig-like lectin 9 (Homo sapiens) (UniProt Q9Y336). The test can be described thus: Hs-Siglec9 ALPHAscreen SOP 20170721. The note with it: 10 µM.
In a further test the test system is Trypanosoma cruzi. Kind of test: Trypanosoma cruzi phosphomannomutase and mannose-1-phosphate guanylyltransferase assay. The test is classed as functional. As to conditions: 10 µM.
For test [5], the target named is T2, Arginase-2, mitochondrial (Homo sapiens) (UniProt P78540).
T2 sequence (whole entry): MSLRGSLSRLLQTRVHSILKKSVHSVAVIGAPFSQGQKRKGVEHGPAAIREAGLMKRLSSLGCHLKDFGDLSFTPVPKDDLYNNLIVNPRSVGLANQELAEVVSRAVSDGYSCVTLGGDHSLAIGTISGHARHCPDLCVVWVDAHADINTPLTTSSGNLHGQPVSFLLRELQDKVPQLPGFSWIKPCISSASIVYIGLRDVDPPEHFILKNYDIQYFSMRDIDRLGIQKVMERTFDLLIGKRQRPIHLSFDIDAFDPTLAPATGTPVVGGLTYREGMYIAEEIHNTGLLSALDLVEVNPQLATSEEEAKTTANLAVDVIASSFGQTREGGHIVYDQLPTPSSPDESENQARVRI
The test can be described thus: in vitro enzyme assay to detect the production of urea directly proportional to the activity of Arginase II. Also: in the data most compounds retested in dose-response had high values. The test is classed as functional. As to conditions: 33.3 µM.

Test [6] has as its target T3, Proteasome subunit beta (Trypanosoma cruzi) (UniProt O96673).
T3 sequence (whole entry): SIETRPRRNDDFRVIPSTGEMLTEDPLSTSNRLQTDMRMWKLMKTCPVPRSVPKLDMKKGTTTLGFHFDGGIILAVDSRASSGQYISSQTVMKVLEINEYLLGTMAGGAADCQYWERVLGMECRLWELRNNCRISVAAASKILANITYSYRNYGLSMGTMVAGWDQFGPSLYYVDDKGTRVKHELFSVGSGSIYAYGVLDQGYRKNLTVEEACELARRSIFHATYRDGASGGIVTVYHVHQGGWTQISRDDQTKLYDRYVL
Kind of test: Trypanosoma cruzi proteasome chymotrypsin-like activity (TcProtChymo) assay. Also: in the data most compounds retested in dose-response had high values. The note with it: 9.37 µM. The test is classed as functional.

The species entered for another test is Homo sapiens. Kind of test: To identify inhibition of the IFN signalling (Jak-Stat) pathway via expression of an eGFP reporter gene under the control of an IFN-stimulated response element (ISRE) containing MxA promoter. The test is classed as functional. As to conditions: 30 µM.
Test [7] deals with T4, Tyrosyl-tRNA synthetase, putative (Trypanosoma cruzi (strain CL Brener)) (UniProt Q4DSP6).
T4 sequence (whole entry): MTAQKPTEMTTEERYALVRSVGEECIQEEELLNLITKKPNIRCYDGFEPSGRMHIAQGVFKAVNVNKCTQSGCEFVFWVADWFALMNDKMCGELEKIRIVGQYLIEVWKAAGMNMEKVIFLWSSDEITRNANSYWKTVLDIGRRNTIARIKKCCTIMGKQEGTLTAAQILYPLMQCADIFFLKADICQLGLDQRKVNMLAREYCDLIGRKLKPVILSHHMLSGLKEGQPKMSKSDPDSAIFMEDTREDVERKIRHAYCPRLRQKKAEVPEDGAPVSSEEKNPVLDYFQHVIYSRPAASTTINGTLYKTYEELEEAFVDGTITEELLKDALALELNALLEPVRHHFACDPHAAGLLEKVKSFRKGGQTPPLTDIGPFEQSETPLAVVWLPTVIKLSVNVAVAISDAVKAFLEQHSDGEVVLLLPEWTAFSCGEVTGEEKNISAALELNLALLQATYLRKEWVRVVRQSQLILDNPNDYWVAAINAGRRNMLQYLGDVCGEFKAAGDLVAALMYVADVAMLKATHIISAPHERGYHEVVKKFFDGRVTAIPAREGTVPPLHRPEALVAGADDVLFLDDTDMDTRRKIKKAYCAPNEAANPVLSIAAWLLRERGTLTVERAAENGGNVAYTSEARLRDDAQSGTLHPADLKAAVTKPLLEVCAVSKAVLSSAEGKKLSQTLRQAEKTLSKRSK
Kind of test: Trypanosoma cruzi tyrosyl tRNA synthetase (TcYRS) _High Tyrosine SOP. Also: in the data most compounds retested in dose-response had high values. Format: functional. The note with it: 30 µM.

Test [8] addresses T4, Tyrosyl-tRNA synthetase, putative (Trypanosoma cruzi (strain CL Brener)). The test can be described thus: Trypanosoma cruzi tyrosyl tRNA synthetase (TcYRS) SOP. The test is classed as functional. The note with it: 30 µM.
Test [9] has as its target Chromo domain-containing protein 1 (Saccharomyces cerevisiae (strain ATCC 204508 / S288c) (Baker's yeast)) (UniProt P32657). The test can be described thus: ScCHD-1 Enzyme Inhibition Assay. Also: in the data most compounds retested in dose-response had high values. Format: functional. The note with it: 30 µM.

Chromo domain-containing protein 1 (Saccharomyces cerevisiae (strain ATCC 204508 / S288c) (Baker's yeast)), sequence (P32657 whole entry, the tested form may be a part): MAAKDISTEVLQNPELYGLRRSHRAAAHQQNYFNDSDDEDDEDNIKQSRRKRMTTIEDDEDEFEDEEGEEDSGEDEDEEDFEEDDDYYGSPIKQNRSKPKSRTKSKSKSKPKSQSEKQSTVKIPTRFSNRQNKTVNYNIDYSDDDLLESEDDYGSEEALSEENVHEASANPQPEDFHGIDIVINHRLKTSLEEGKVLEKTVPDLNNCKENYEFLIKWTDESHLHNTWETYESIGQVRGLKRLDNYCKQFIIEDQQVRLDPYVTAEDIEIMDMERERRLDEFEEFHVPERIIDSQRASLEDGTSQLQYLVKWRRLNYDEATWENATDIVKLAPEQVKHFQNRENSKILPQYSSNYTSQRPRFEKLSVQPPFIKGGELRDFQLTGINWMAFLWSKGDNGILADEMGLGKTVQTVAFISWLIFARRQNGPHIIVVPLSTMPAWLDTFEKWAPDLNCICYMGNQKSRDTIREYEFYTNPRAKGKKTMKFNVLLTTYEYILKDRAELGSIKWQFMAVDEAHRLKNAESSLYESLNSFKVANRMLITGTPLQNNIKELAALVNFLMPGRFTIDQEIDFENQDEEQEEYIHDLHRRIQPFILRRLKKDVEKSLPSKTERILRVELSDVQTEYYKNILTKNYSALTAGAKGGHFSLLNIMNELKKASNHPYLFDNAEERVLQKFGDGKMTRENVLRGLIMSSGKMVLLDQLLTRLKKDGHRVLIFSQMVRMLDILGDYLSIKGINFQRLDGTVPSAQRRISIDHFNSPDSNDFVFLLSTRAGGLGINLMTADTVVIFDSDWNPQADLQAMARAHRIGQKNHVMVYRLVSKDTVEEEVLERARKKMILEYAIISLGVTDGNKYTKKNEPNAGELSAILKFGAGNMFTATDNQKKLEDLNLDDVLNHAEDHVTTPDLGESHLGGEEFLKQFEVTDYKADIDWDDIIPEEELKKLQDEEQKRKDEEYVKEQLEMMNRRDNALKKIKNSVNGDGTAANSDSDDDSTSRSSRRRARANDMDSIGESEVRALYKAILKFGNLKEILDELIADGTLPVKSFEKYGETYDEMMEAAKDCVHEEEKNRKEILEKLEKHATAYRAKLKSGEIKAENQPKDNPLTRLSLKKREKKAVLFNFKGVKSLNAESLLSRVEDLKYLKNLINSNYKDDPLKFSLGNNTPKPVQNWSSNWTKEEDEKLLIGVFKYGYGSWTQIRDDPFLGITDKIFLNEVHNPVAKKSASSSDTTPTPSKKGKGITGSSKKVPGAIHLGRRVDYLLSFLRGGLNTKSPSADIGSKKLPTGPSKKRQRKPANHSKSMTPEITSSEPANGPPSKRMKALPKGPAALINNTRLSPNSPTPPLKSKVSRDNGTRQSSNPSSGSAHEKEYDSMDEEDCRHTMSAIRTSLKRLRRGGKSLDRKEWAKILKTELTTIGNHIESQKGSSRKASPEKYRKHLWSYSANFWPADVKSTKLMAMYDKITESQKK
Sialic acid-binding Ig-like lectin 9 (Homo sapiens), sequence (Q9Y336 whole entry): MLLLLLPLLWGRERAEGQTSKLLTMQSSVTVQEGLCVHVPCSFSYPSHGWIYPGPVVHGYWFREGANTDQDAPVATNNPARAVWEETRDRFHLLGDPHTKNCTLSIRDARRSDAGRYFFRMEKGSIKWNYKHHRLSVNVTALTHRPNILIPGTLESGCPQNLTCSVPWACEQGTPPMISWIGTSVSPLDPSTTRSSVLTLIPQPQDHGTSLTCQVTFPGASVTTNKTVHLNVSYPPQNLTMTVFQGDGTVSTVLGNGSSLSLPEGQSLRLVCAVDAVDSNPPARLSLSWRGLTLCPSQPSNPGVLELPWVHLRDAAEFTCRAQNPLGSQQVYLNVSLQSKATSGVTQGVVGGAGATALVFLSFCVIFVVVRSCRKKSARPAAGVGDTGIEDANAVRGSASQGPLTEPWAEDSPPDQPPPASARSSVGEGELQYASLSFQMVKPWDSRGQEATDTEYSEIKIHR

As to `Cc1ccc(N2CCCC(NCc3nc(C)c(C)o3)C2)nn1` (configuration not stated), the Percent Effect was -2.18% in [1]; -1.27% in test [2]; -3.24% in [3]; 1.76% in test [4]; 9.54% with Trypanosoma cruzi; -1.07% in [5]. For the same molecule, the Percent Effect in [6] is -2.4%; in the test listed under Homo sapiens, 2.43%; in [7], 3.12%; in [8], 15.2%; in test [9], -25.4%.

As to `Cc1nc2ccccc2nc1CN1CCCC1c1c(C)nn(C)c1C` (configuration not stated), the Percent Effect in test [1] was -4.48%; in test [2], 1.27%; in [3], 5.44%; in [4], 6.81%; in the test on Trypanosoma cruzi, 5.44%; in test [5], -1.94%. Also, the Percent Effect in [6] was 2.23%; in the test filed under Homo sapiens, 3.07%; in test [7] it was 5.21%; in [8], 17.7%; in [9], -26.1%.

With `COc1cc(CNC2CCc3nc(C(C)C)nn3C2)cc2c1OCO2` (configuration not stated), the Percent Effect in test [1] was -3.28%; in test [2] it was 2.63%; in test [3], -0.342%; in test [4], 1.45%; in the test with Trypanosoma cruzi it was -0.28%; in test [5], 3.24%. For the same molecule, the Percent Effect in test [6] is -0.592%; in the test filed under Homo sapiens it was -4.24%; in [7] it was 1.48%; in test [8] it was -6.17%; in [9], -3.88%.

Turning to `O=C(O)c1c[nH]c2cc(NS(=O)(=O)c3cccc(Cl)c3F)ccc12`, the Percent Effect in test [1] was -4.73%; in test [2] it was -10.4%; in test [3], -45.8%; in test [4], 7.97%; in the test on Trypanosoma cruzi, 0.562%; in test [5] it was 5.69%. In addition, the Percent Effect in test [6] is 4.22%; in the test listed under Homo sapiens, 2.38%; in [7], -11.7%; in test [8], -24.4%; in [9], 0.552%.

Consider `CCc1ccc(C(=O)N2CCN(CC(C)O)CC2)o1` (configuration not stated), for which the Percent Effect in [1] was 0.315%; in [2], 21.1%; in test [3] it was -5.4%; in test [4], -6.92%; with Trypanosoma cruzi, 5.08%; in test [5], 6.13%. For the same molecule, the Percent Effect in test [6] is 16.2%; in the test filed under Homo sapiens, 3.74%; in test [7], 1.47%; in test [8], 19.5%; in [9] it was -12.7%.

On to `CC(C)Sc1nnc(CCNC(=O)OC(C)(C)C)o1`, for which the Percent Effect was 1.34% in [1]; 4% in test [2]; -0.0572% in [3]; 0.92% in [4]; -8.45% with Trypanosoma cruzi; 0.176% in test [5]. The Percent Effect in [6] was 12.2%; in the test listed under Homo sapiens it was 32.6%; in test [7], -2.12%; in test [8], -12.8%; in test [9], -10.5%.

Consider `Cc1nonc1C(=O)N1CCCC(c2ncncc2-c2ccncc2)C1` (configuration not stated), for which the Percent Effect in [1] is -5.71%; in test [2], 8%; in [3] it was 11.1%; in test [4], 2.77%; in the test with Trypanosoma cruzi, -0.591%; in test [5] it was 0.699%. In addition, the Percent Effect is 3.08% in [6]; -1.27% in the test listed under Homo sapiens; 5.32% in [7]; 8.97% in [8]; -4.88% in test [9].

As for `Cc1cn2c(n1)CCC(NC(=O)c1ccc(CS(C)(=O)=O)o1)C2` (configuration not stated), the Percent Effect in test [1] was -2.09%; in [2], 7.89%; in test [3] it was 0.931%; in test [4] it was 9.84%; with Trypanosoma cruzi, 4.13%; in test [5], 0.766%. In addition, the Percent Effect in test [6] was 9.52%; in the test listed under Homo sapiens it was 3.27%; in test [7], 3.43%; in test [8], 9.76%; in [9], -9.57%.

As for `O=C(NCCc1cccs1)[C@H]1CO[C@H]2CCNC[C@H]2C1`, the Percent Effect in test [1] was 0.545%; in test [2] it was 13.5%; in test [3], 0.0792%; in test [4], -4.42%; in the test on Trypanosoma cruzi, -4.99%; in test [5], 6.05%. For the same molecule, the Percent Effect is 19.4% in [6]; 12.4% in the test filed under Homo sapiens; 1.08% in test [7]; 10.3% in test [8]; -2.47% in [9].

Turning to `O=C(Cn1nc2c(cc1=O)CSCC2)NC(Cc1ccccc1)C(=O)O` (configuration not stated), the Percent Effect in test [1] is -6.43%; in test [2] it was 20%; in test [3], -8.36%; in [4] it was 1.5%; with Trypanosoma cruzi, 7.47%; in [5], 89.3%. Besides, the Percent Effect in test [6] is 15%; in the test listed under Homo sapiens, 7.8%; in [7], -2.12%; in test [8], 15.4%; in [9], -19%.

On to `NS(=O)(=O)CCNC(=O)c1nnn(-c2ccc(F)cc2)c1C1CC1`, for which the Percent Effect in [1] was -0.864%; in [2] it was 8.11%; in test [3], -3.7%; in [4], 0.877%; with Trypanosoma cruzi, 3.91%; in [5], 14.6%. In addition, the Percent Effect in test [6] is 19.5%; in the test filed under Homo sapiens, -4.31%; in test [7] it was 9.9%; in test [8], 15.8%; in [9], -4.04%.

As for `CNC(=O)N1CC[C@H]2N(C)CC[C@@]2(C(=O)Nc2ccccc2)CC1`, the Percent Effect in [1] was -3.9%; in test [2], 5.41%; in test [3], -2.05%; in [4], 1.61%; in the test with Trypanosoma cruzi, 5.08%; in [5] it was 4.17%. Further, the Percent Effect was 2.45% in [6]; 11.5% in the test listed under Homo sapiens; 1.98% in test [7]; 6.1% in test [8]; -1.69% in [9].
